Test results: PubChem BioAssay (EPA / NIEHS)
Results filed as inconclusive are left out. Calls of active or inactive are those of the source. Rule for the calls, unless noted: active = hit-call score of the fitted dose curve at least 0.9, where 1 is the maximum; inactive = score below 0.9.

Key:
[1] = target: Paired box protein Pax-6 (Homo sapiens) (UniProt P26367); test: ATG_Pax6_CIS: Attagene CIS-FACTORIAL HepG2 Assay for human Paired Box 6 (PAX6) (AID 2282956); conditions: HepG2 CIS-FACTORIAL PAX6 reporter transcription, RNA readout; actives raise or lower the signal
Procedure, shortened: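 Read-out is reporter transcript level, measured by RT-PCR with fluorescent primer extension and capillary electrophoresis after 24 h dosing of transfected HepG2 cells. Activity in either direction fitted relative to DMSO control.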

[2] = ATG_PXRE_CIS: Attagene CIS-FACTORIAL HepG2 Assay for human Pregnane X Receptor Element (PXRE) (AID 2282957); conditions: HepG2 Attagene CIS-FACTORIAL PXRE reporter, mRNA; actives raise or lower the signal
Procedure, shortened: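 Fluorescent capillary electrophoresis of amplified reporter cDNA gave the signal, collected 24 h after dosing HepG2 cells that held transfected cis-element reporter constructs.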

[3] = ATG_RORE_CIS: Attagene CIS-FACTORIAL HepG2 Assay for human RAR-related Orphan Receptor Element (RORE) (AID 2282959); conditions: HepG2 Attagene cis-factorial RORE reporter, mRNA; actives raise or lower the signal
Procedure, shortened: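 Readout: fluorescent reporter mRNA by RT-PCR plus capillary electrophoresis, 24 h after dosing transfected HepG2 cells. Endogenous transcription factor activity on a cis promoter element is measured. Gain or loss of signal fitted against DMSO.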

[4] = ATG_Sox_CIS: Attagene CIS-FACTORIAL HepG2 Assay for human SRY-box transcription factor (SOX) (AID 2282960); conditions: HepG2 Attagene cis-factorial SOX reporter, mRNA; actives raise or lower the signal
Procedure, shortened: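 Read-out: fluorescent RT-PCR products of SOX1-linked reporter transcripts resolved by capillary electrophoresis, fitted bidirectionally against DMSO. Transiently transfected HepG2 cells, 24 h after chemical exposure, endogenous transcription factor activity.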

[5] = target: Transcription factor Sp1 (Homo sapiens) (UniProt P08047); test: ATG_Sp1_CIS: Attagene CIS-FACTORIAL HepG2 Assay for human Specificity Protein 1 (Sp1) (AID 2282961); conditions: HepG2 Sp1 cis-reporter transcription, actives raise or lower the signal
Procedure, shortened: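 Read-out: fluorescence of 6-FAM-labeled, HpaI-digested RT-PCR products separated by capillary electrophoresis. HepG2 cells carried transfected cis-element reporter units and were exposed to chemicals for 24 h; gain or loss of signal fitted relative to DMSO.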

[6] = ATG_SREBP_CIS: Attagene CIS-FACTORIAL HepG2 Assay for human Sterol Regulatory Element Binding (SREBP) (AID 2282962); conditions: HepG2 Attagene cis-factorial SREBP reporter, mRNA; actives raise or lower the signal
Procedure, shortened: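 Endogenous SREBP activity read as cis-element-driven reporter transcript in transiently transfected HepG2, 24 h post-dosing; quantified via RT-PCR plus capillary electrophoresis of fluorescent fragments. Gain or loss of signal fitted relative to DMSO baseline.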

[7] = target: Signal transducer and activator of transcription 3 (Homo sapiens) (UniProt P40763); test: ATG_STAT3_CIS: Attagene CIS-FACTORIAL HepG2 Assay for human Signal Transducer and Activator of Transcription 3 (STAT3) (AID 2282963); conditions: HepG2, Attagene cis-factorial STAT3 reporter transcription; actives raise or lower the signal
Procedure, shortened: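 Readout is reporter transcript quantified by RT-PCR and capillary electrophoresis, with 6-FAM primer extension and HpaI digestion. Total RNA is taken 24 h after dosing transiently transfected HepG2 carrying cis-regulated reporter units. Bidirectional fit against DMSO.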

[8] = ATG_TA_CIS: Attagene CIS-FACTORIAL HepG2 Assay for human TA Basal Promoter (AID 2282964); conditions: HepG2 Attagene CIS-factorial TA basal promoter reporter; actives raise or lower the signal
Procedure, shortened: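 Transfected HepG2, 24 h compound exposure; RNA → RT-PCR → FAM primer extension → HpaI cut → CE fluorescence. Gain/loss-of-signal fitted against DMSO negative control. Background-control readout.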

[9] = ATG_TCF_b_cat_CIS: Attagene CIS-FACTORIAL HepG2 Assay for human T-Cell-Factor with beta-catenin (TCF/b-cat) (AID 2282965); conditions: HepG2 TCF/beta-catenin cis-reporter transcription, actives raise or lower the signal
Procedure, shortened: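 Endogenous TCF/LEF activity read as reporter transcript level via RT-PCR and capillary electrophoresis fluorescence in transfected HepG2, 24 h exposure; gain or loss of signal fitted against DMSO controls.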

[10] = ATG_TAL_CIS: Attagene CIS-FACTORIAL HepG2 Assay for human TAL Basal Promoter (AID 2282966); conditions: HepG2 Attagene cis-factorial TAL promoter reporter; actives raise or lower the signal;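 note: background control endpoint measuring basal TAL promoter reporter mRNA not a specific factor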
Procedure, shortened: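 Transiently transfected HepG2 (cis-regulated reporter units), 24 h treatment, mRNA read by fluorescent CE after RT-PCR; bidirectional fit, DMSO baseline.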

[11] = ATG_TGFb_CIS: Attagene CIS-FACTORIAL HepG2 Assay for human Transforming Growth Factor (TGF) (AID 2282967); conditions: HepG2 Attagene CIS TGFb reporter, mRNA transcription; actives raise or lower the signal
Procedure, shortened: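 Readout: fluorescently labeled reporter cDNA fragments resolved by capillary electrophoresis after RT-PCR. Transfected HepG2 cells dosed for 24 h; endogenous TF activity at TGFB1-linked cis element; gain or loss fitted relative to DMSO.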

[12] = ATG_VDRE_CIS: Attagene CIS-FACTORIAL HepG2 Assay for human Vitamin D Receptor Element (VDRE) (AID 2282968); conditions: HepG2 VDRE cis-reporter transcription, actives raise or lower the signal
Procedure, shortened: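 Readout is VDRE-driven reporter mRNA reflecting endogenous factor activity in human HepG2 cells, sampled 24 h post-dose. Quantification used labelled RT-PCR products separated by capillary electrophoresis; bidirectional analysis relative to DMSO.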

[13] = target: X-box-binding protein 1 (Homo sapiens) (UniProt P17861); test: ATG_Xbp1_CIS: Attagene CIS-FACTORIAL HepG2 Assay for human X-box Binding Protein 1 (XBP1) (AID 2282972); conditions: HepG2 XBP1 cis-element reporter, Attagene multiplex; actives raise or lower the signal
Procedure, shortened: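 Reporter transcripts were quantified by RT-PCR with fluorescent primer extension and capillary electrophoresis after 24 h chemical exposure. Cells: transiently transfected HepG2 carrying cis-regulated reporter constructs; data fitted bidirectionally relative to DMSO.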

[14] = ATG_PPRE_CIS: Attagene CIS-FACTORIAL HepG2 Assay for human Peroxisome Proliferator-activated Response Element (PPRE) (AID 2282958); conditions: HepG2 PPRE cis-element reporter, Attagene transcription factor profiling; actives raise or lower the signal
Procedure, shortened: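 Read-out: fluorescent reporter mRNA fragments resolved by capillary electrophoresis after RT-PCR. HepG2 cells carried transiently transfected PPRE-driven cis reporter constructs and were dosed for 24 h; gain or loss of signal fitted relative to DMSO.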

[15] = ATG_M_19_TRANS: Attagene TRANS-FACTORIAL HepG2 Assay for M19 Transcription Factor (Internal Marker) (AID 2282974; active = hit-call score of the fitted dose curve at least 0.9, where 1 is the maximum); conditions: HepG2 Attagene TRANS-FACTORIAL M19 internal marker reporter
Procedure, shortened: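 24 h chemical exposure of transiently transfected HepG2 (MRTU library). RNA → oligo(dT) RT → PCR → 6-FAM labelling → HpaI cut → CE fluorescence. Positive-direction fit vs DMSO baseline; background internal-marker readout.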

[16] = ATG_GAL4_TRANS: Attagene TRANS-FACTORIAL HepG2 Assay for GAL4 (Internal Marker) (AID 2282976; active = hit-call score of the fitted dose curve at least 0.9, where 1 is the maximum); conditions: HepG2 Attagene TRANS GAL4 internal marker reporter
Procedure, shortened: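 HepG2 cells transiently transfected with multiplexed GAL4-UAS reporter constructs were dosed for 24 h. Reporter mRNA was measured by RT-PCR, 6-FAM primer extension, HpaI digestion and capillary electrophoresis, and gain of signal was fitted relative to DMSO.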

[17] = target: Estrogen receptor (Homo sapiens) (UniProt P03372); test: ATG_ERa_TRANS: Attagene TRANS-FACTORIAL HepG2 Assay for human Estrogen Receptor alpha (ERa) (AID 2282970; active = hit-call score of the fitted dose curve at least 0.9, where 1 is the maximum); conditions: HepG2 Attagene TRANS ERa GAL4 reporter, mRNA
Procedure, shortened: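 One of 30 multiplexed endpoints from a HepG2 TRANS system, this one reports ERa-Gal4-driven reporter mRNA. Transcripts were quantified 24 hours post-dosing by fluorescent RT-PCR and capillary electrophoresis, with activity scored as induction over DMSO.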

[18] = ATG_PBREM_CIS: Attagene CIS-FACTORIAL HepG2 Assay for human Phenobarbital-responsive Enhancer Module (PBREM) (AID 2282955); conditions: HepG2 PBREM cis-reporter, Attagene multiplexed transcription; actives raise or lower the signal
Procedure, shortened: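 Reporter mRNA read by RT-PCR, 6-FAM primer extension, HpaI digestion and capillary electrophoresis. Transfected HepG2 cells, 24 h compound exposure. Gain or loss of signal fitted bidirectionally relative to DMSO baseline.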

[19] = target: Nuclear receptor subfamily 1 group I member 3 (Homo sapiens) (UniProt Q14994); test: ATG_CAR_TRANS: Attagene TRANS-FACTORIAL HepG2 Assay for human Constitutive Androstane Receptor (CAR) (AID 2282969; active = hit-call score of the fitted dose curve at least 0.9, where 1 is the maximum;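 note: activators raise reporter mRNA above DMSO so AC50 marks induction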); conditions: HepG2 Attagene TRANS-FACTORIAL CAR reporter
Procedure, shortened: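 Signal is reporter mRNA induction relative to DMSO, measured 24 h after dosing by RT-PCR with fluorescent primer extension and capillary electrophoresis. Human HepG2 liver cells carried transiently transfected chimeric NR-Gal4/GAL4-UAS reporter constructs.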

[20] = target: Steroid hormone receptor ERR1 (Homo sapiens) (UniProt P11474); test: ATG_ERRa_TRANS: Attagene TRANS-FACTORIAL HepG2 Assay for human Estrogen-Related Receptor alpha (ERRa) (AID 2282971; active = hit-call score of the fitted dose curve at least 0.9, where 1 is the maximum); conditions: HepG2 Attagene TRANS reporter, ERRa transactivation
Procedure, shortened: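 HepG2 cells transiently transfected with multiplexed GAL4-UAS reporter units reading chimeric ERRa-Gal4 activity; 24 h compound exposure. Reporter mRNA measured by RT-PCR, 6-FAM labelling, HpaI digest and capillary electrophoresis; gain of signal fitted versus DMSO baseline.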

Measured: AC50

Sequence of Signal transducer and activator of transcription 3 (Homo sapiens) (P40763 whole entry, looked up): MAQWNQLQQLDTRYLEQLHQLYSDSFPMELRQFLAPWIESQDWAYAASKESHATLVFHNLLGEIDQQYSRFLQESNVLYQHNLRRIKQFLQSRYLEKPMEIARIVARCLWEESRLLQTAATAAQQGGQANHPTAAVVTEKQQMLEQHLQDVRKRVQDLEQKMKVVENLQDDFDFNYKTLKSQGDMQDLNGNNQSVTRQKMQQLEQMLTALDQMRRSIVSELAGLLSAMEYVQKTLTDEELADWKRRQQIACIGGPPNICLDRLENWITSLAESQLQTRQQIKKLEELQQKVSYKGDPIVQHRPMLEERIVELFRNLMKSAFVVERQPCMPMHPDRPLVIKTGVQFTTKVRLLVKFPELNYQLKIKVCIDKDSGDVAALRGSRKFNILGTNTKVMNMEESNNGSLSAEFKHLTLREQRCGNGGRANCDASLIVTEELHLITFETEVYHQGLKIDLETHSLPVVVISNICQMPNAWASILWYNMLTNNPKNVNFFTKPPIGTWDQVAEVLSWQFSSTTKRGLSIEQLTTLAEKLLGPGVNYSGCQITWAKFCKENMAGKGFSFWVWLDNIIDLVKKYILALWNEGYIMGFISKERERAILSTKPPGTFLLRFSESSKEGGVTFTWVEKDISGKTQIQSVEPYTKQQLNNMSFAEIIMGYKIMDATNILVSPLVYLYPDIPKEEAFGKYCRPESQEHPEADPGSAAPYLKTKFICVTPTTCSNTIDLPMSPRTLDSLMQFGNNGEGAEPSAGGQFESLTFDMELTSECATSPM
Sequence of Transcription factor Sp1 (Homo sapiens) (P08047 whole entry, looked up): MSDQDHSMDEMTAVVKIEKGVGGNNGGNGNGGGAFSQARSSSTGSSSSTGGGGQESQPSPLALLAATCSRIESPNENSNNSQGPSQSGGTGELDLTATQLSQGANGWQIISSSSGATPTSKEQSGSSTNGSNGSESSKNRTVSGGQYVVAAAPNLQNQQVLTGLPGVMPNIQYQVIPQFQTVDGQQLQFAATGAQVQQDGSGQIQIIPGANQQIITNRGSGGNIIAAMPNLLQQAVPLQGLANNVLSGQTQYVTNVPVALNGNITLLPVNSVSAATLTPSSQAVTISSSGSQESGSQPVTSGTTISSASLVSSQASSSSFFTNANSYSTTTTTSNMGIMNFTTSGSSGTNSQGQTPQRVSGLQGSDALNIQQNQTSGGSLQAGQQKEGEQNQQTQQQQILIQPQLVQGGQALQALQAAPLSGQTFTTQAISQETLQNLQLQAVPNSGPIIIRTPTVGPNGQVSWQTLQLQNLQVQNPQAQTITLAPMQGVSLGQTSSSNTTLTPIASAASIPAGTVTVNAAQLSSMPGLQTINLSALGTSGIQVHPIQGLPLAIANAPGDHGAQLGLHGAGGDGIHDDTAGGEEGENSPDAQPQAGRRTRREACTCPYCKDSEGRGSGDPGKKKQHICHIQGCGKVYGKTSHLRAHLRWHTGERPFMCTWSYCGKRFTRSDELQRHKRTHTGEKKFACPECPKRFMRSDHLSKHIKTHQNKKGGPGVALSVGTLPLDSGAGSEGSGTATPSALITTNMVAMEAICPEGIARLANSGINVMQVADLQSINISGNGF
Sequence of Estrogen receptor (Homo sapiens) (P03372 whole entry, looked up, the tested form may be a part): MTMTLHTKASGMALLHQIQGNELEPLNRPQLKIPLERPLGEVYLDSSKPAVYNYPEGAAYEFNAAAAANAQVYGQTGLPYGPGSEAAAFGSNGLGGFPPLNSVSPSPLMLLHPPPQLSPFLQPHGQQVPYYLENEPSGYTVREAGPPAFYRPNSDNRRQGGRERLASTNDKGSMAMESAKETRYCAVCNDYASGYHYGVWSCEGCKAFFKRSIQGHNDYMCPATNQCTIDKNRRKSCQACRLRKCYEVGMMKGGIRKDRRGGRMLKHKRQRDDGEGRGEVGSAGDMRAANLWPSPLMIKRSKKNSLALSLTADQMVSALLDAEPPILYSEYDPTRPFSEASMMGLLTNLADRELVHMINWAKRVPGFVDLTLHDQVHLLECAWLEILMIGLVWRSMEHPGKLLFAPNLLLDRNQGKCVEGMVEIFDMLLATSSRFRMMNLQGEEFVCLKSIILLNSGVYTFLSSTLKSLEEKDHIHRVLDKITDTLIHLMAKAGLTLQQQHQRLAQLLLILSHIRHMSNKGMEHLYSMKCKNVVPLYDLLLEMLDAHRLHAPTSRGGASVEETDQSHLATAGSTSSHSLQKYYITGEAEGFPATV
Sequence of Paired box protein Pax-6 (Homo sapiens) (P26367 whole entry, looked up): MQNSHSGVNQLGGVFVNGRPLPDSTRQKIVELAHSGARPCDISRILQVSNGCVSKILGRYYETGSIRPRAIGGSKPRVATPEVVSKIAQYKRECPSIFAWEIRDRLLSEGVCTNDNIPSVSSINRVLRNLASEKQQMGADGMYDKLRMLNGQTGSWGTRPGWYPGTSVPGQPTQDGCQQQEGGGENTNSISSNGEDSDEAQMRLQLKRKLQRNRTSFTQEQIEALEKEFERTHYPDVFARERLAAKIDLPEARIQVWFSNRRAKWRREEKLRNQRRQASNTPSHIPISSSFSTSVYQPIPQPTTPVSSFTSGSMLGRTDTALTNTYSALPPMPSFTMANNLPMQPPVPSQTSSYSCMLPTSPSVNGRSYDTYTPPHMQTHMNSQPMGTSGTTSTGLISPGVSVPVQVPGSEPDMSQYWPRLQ
Sequence of X-box-binding protein 1 (Homo sapiens) (P17861 whole entry, looked up): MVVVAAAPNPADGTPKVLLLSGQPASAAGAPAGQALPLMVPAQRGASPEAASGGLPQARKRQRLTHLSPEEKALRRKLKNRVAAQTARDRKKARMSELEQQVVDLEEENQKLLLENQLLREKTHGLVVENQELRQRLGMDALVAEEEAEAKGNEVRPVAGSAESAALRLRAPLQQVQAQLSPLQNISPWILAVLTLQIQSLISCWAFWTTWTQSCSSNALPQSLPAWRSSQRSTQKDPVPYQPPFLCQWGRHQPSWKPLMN
Sequence of Nuclear receptor subfamily 1 group I member 3 (Homo sapiens) (Q14994 whole entry, looked up, the tested form may be a part): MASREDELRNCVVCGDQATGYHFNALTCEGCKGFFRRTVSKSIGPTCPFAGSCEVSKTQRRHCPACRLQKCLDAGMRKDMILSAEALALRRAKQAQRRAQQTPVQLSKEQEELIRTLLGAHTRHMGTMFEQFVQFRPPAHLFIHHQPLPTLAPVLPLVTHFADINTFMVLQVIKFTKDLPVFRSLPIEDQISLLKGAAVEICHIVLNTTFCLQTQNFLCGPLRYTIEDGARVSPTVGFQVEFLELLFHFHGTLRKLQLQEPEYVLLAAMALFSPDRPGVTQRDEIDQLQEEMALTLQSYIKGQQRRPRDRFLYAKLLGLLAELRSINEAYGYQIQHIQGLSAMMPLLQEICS
Sequence of Steroid hormone receptor ERR1 (Homo sapiens) (P11474 whole entry, looked up, the tested form may be a part): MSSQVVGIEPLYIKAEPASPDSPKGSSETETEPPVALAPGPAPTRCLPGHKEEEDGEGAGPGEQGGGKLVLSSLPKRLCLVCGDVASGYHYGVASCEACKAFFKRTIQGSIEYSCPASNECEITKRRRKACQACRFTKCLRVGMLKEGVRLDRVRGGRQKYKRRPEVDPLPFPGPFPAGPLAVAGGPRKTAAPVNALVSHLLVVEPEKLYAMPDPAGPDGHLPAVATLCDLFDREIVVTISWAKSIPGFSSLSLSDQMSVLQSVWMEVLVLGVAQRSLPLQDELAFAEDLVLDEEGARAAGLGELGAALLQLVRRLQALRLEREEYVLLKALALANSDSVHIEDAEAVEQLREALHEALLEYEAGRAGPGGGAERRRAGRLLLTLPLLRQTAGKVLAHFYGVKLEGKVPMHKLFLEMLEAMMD

COc1cc2c(c(OC)c1OC)-c1ccc(OC)c(=O)cc1[C@@H](NC(C)=O)CC2
active: [9] 0.348 µM
not listed: [14] | [15] | [16] | [17] | [18] | [19] | [20]
inactive: all other assays above

O=C(O)c1cccc(C(=O)O)c1
not listed: [12] | [17] | [18] | [19] | [20]
inactive: all other assays above

CC(C)CCCCCCOC(=O)C1CCCCC1C(=O)OCCCCCCC(C)C (centres undefined)
active: [2] 1.17 µM
not listed: [16] | [17] | [18] | [19] | [20]
inactive: all other assays above

CCCCCCCCCCCCCCO
active: [2] 100 µM | [6] 171 µM | [7] 158 µM | [10] 100 µM
not listed: [3] | [14] | [16] | [18] | [19] | [20]
inactive: all other assays above

OCc1ccccc1
not listed: [14] | [17]
inactive: all other assays above

CC(C)C(=O)Nc1ccc([N+](=O)[O-])c(C(F)(F)F)c1
active: [2] 2.87 µM | [13] 27 µM
not listed: [12] | [14] | [16] | [19] | [20]
inactive: all other assays above

COc1cc(C(C)C)c2c(c1)S(=O)(=O)N(COc1cc(=O)n3cccc(OCCN4CCCCC4)c3n1)C2=O
active: [1] 8.11 µM | [2] 3.27 µM | [3] 8.25 µM | [4] 4.26 µM | [5] 3.94 µM | [6] 3.78 µM | [9] 4.04 µM | [12] 5.67 µM | [19] 2.75 µM | [17] 2.75 µM | [13] 6.56 µM
inactive: [18] | [7] | [8] | [10] | [11] | [15]

CCc1ccc(O)c(C(C)(C)C)c1
active: [2] 15.9 µM | [14] 42 µM | [12] 43 µM | [17] 24.2 µM
not listed: [16] | [18] | [19] | [20]
inactive: all other assays above

OC[C@H]1O[C@@H]2O[C@H]3[C@H](O)[C@@H](O)[C@@H](O[C@H]4[C@H](O)[C@@H](O)[C@@H](O[C@H]5[C@H](O)[C@@H](O)[C@@H](O[C@H]6[C@H](O)[C@@H](O)[C@@H](O[C@H]7[C@H](O)[C@@H](O)[C@@H](O[C@H]1[C@H](O)[C@H]2O)O[C@@H]7CO)O[C@@H]6CO)O[C@@H]5CO)O[C@@H]4CO)O[C@@H]3CO
active: [2] 18.4 µM
not listed: [14] | [15] | [16] | [17] | [19] | [20]
inactive: all other assays above

COCc1nnc(-c2ccc[n+]([O-])c2)n1-c1c(Cl)c(Cl)cc2[nH]c(=O)c(=O)[nH]c12
not listed: [14] | [15] | [18] | [19] | [20]
inactive: all other assays above

CCCCCCCC/C=C\CCCCCCCC(=O)OC[C@@H](O)[C@H]1OC[C@H](O)[C@H]1O
active: [2] 71.7 µM
not listed: [18] | [19] | [20]
inactive: all other assays above

Cn1c(=O)c2[nH]cnc2n(C)c1=O
active: [9] 100 µM
not listed: [12] | [16] | [18] | [19] | [20]
inactive: all other assays above

O=C(O)[C@H](O)[C@@H](O)C(=O)O
not listed: [12] | [14] | [15] | [17] | [19]
inactive: all other assays above
